Data reported in the supplement of paper PMC13380429.

Test system: Vero E6 infected with SARS-CoV-2
Test: inhibition of SARS-CoV-2 cytopathic effect; higher = more antiviral protection, active = above 15
Details: 48 h

Measured: inhibition of SARS-CoV-2 cytopathic effect

C#C[C@]1(OC(C)=O)CC[C@H]2[C@@H]3CCC4=CC(=O)CC[C@@H]4[C@H]3CC[C@@]21C [norethindrone-acetate]
inactive: 1 nM 0.09% | 8.33 nM 0.03% | 100 nM -1.33% | 833.33 nM 0.02% | 10000 nM 1.02%

NC(=O)c1ccc2[nH]ccc2c1
inactive: 1 nM -2.02% | 8.33 nM 0.22% | 100 nM 0.99% | 833.33 nM 0.03% | 10000 nM 3.72%

CCOC(=O)[C@@H](C)Oc1ccc(Oc2nc3ccc(Cl)cc3o2)cc1 [fenoxaprop-p-ethyl]
inactive: 1 nM 0.1% | 8.33 nM -0.32% | 100 nM -2.57% | 833.33 nM 2.13% | 10000 nM -0.66%

C[C@@H]1CC[C@@]2(OC1)O[C@H]1C[C@H]3[C@@H]4CC=C5C[C@@H](O)CC[C@]5(C)[C@H]4CC[C@]3(C)[C@H]1[C@@H]2C [diosgenin]
inactive: 1 nM -0.61% | 8.33 nM -0.09% | 100 nM 0.12% | 833.33 nM -2.38% | 10000 nM -1.29%

Cc1onc(-c2ccccc2)c1C(=O)N[C@@H]1C(=O)N2[C@@H]1SC(C)(C)[C@@H]2C(=O)O [oxacillin]
inactive: 1 nM 0.69% | 8.33 nM 1.54% | 100 nM 2.17% | 833.33 nM 3.32% | 10000 nM 1.32%

Fc1ccc(-c2nc3n(c2-c2ccncc2)CCS3)cc1
inactive: 1 nM 1.58% | 8.33 nM -0.78% | 100 nM -1.15% | 833.33 nM -1.03% | 10000 nM -1.09%

Cc1cc(OI)c(C(C)C)cc1-c1cc(C(C)C)c(OI)cc1C [thymol-iodide]
inactive: 1 nM -1.11% | 8.33 nM -0.04% | 100 nM -0.16% | 833.33 nM 1.69% | 10000 nM -2.32%

O=C(c1ccc(OCCCc2c[nH]cn2)cc1)C1CC1 [ciproxifan]
inactive: 1 nM -1.13% | 8.33 nM -1.91% | 100 nM -1.12% | 833.33 nM 9.43% | 10000 nM 10.2%

O=C1CC[C@@H](C(=O)N2CSC[C@H]2C(=O)O)N1 [pidotimod]
inactive: 1 nM -1.03% | 8.33 nM 0.49% | 100 nM -1.22% | 833.33 nM 2.73% | 10000 nM -0.3%

CNCCCCOc1ccccc1Cc1ccccc1 [bifemelane]
inactive: 1 nM -0.64% | 8.33 nM 0.99% | 100 nM 1.41% | 833.33 nM -0.82% | 10000 nM -1.85%

COc1cccc2cc(-c3nc([C@H]4CC[C@H](C(=O)O)CC4)n4ncnc(N)c34)[nH]c12
inactive: 1 nM 0.22% | 8.33 nM 2.25% | 100 nM 4.58% | 833.33 nM -0.9% | 10000 nM -2.61%

c1ccc2c(c1)CN1CCCC1=N2 [desoxypeganine]
inactive: 1 nM -4.75% | 8.33 nM -3.18% | 100 nM -1.21% | 833.33 nM -2.32% | 10000 nM -1.54%

c1ccc(-c2n[nH]cc2-c2ccnc3ccccc23)nc1
inactive: 1 nM 1.81% | 8.33 nM -0.93% | 100 nM -2.43% | 833.33 nM -2.05% | 10000 nM -1.69%

CCN1CCC[C@H]1CNC(=O)c1c(OC)ccc(Br)c1OC [remoxipride]
inactive: 1 nM -2.39% | 8.33 nM 2.05% | 100 nM 0.28% | 833.33 nM 0.51% | 10000 nM -1.54%

O=C(OCC(O)CO)c1ccccc1Nc1ccnc2cc(Cl)ccc12 (stereo not given) [glafenine]
inactive: 1 nM -1.53% | 8.33 nM 0.88% | 100 nM 2.29% | 833.33 nM -3.09% | 10000 nM -2.34%

CN1CC(=O)NC1=N [creatinine]
inactive: 1 nM 1.26% | 8.33 nM 1.05% | 100 nM -2.37% | 833.33 nM 1.18% | 10000 nM -1.05%

CNc1cc(OC)c(C(=O)NC2CCN(Cc3ccccc3)C2C)cc1Cl (stereo not given) [nemonapride]
inactive: 1 nM -1.01% | 8.33 nM 2.19% | 100 nM 0.65% | 833.33 nM -1.52% | 10000 nM 2.33%

COc1cc2ncnc(Nc3ccc(Cl)cc3F)c2cc1OC
inactive: 1 nM 1.92% | 8.33 nM -0.75% | 100 nM -1.55% | 833.33 nM -5% | 10000 nM -11.2%

CNCCC(Oc1ccc(C(F)(F)F)cc1)c1ccccc1 (stereo not given) [fluoxetine]
inactive: 1 nM -10.3% | 8.33 nM 0.27% | 100 nM -2.53% | 833.33 nM -3.36% | 10000 nM -9.56%

O.O=[Si]=O.O=[Si]=O.O=[Si]=O.O=[Si]=O.[O]=[Mg].[O]=[Mg].[O]=[Mg]
inactive: 1 nM -4.07% | 8.33 nM 0.07% | 100 nM -1.66% | 833.33 nM 5.91% | 10000 nM 8.79%

CO/N=C(\C(=O)N[C@@H]1C(=O)N2C(C(=O)O)=C(CSc3nc(C)c(CC(=O)O)s3)CS[C@H]12)c1csc(N)n1 [cefodizime]
inactive: 1 nM -6.45% | 8.33 nM -0.68% | 100 nM -2% | 833.33 nM -0.21% | 10000 nM -4.2%

N=C(N)NCCC[C@H](NC(=O)[C@@H]1CCCN1C(=O)[C@@H]1CSSC[C@H](N)C(=O)N[C@@H](Cc2ccc(O)cc2)C(=O)N[C@@H](Cc2ccccc2)C(=O)N[C@@H](CCC(N)=O)C(=O)N[C@@H](CC(N)=O)C(=O)N1)C(=O)NCC(N)=O [vasopressin]
inactive: 1 nM 3.02% | 8.33 nM -0.42% | 100 nM 1.64% | 833.33 nM 0.05% | 10000 nM -0.05%

Cc1cc2c(s1)Nc1ccccc1N=C2N1CCN(C)CC1 [olanzapine]
inactive: 1 nM -1.67% | 8.33 nM -2.18% | 100 nM -0.41% | 833.33 nM 8.51% | 10000 nM 1.41%

CC[C@H]1OC(=O)[C@H](C)C(=O)[C@H](C)[C@@H](O[C@@H]2O[C@H](C)C[C@H](N(C)C)[C@H]2O)[C@](C)(OC)C[C@@H](C)C(=O)[C@H](C)[C@H]2N(CCCCn3cnc(-c4cccnc4)c3)C(=O)O[C@]12C [telithromycin]
inactive: 1 nM -2.13% | 8.33 nM -0.46% | 100 nM -1.7% | 833.33 nM 0.65% | 10000 nM -0.07%

CC(C)C[C@@H](C=O)NC(=O)[C@H](CC(C)C)NC(=O)[C@H](CC(C)C)NC(=O)OCc1ccccc1
inactive: 1 nM -0.72% | 8.33 nM 0.74% | 100 nM 9.43%
active: 833.33 nM 54% | 10000 nM 55.5%

Cc1ccc(F)c(NC(=O)Nc2ccc(-c3cccc4[nH]nc(N)c34)cc2)c1 [linifanib]
inactive: 1 nM -2.72% | 8.33 nM -3.15% | 100 nM -4.95% | 833.33 nM -2.75% | 10000 nM -2.71%

O=C(O)CCCO
inactive: 1 nM 1.65% | 8.33 nM 2.68% | 100 nM 2.71% | 833.33 nM 1.83% | 10000 nM 1.79%

NC(=O)c1cccc(-c2cccc(OC(=O)NC3CCCCC3)c2)c1
inactive: 1 nM 1.14% | 8.33 nM 3.25% | 100 nM 1.96% | 833.33 nM 1.41% | 10000 nM 1.6%

CCC(=O)O[C@@](Cc1ccccc1)(c1ccccc1)[C@@H](C)CN(C)C [levopropoxyphene]
inactive: 1 nM 7.6% | 8.33 nM 2.53% | 100 nM 1.97% | 833.33 nM 0.91% | 10000 nM -3.41%

CCN(CC)CCNC(=O)c1c(C)[nH]c(/C=C2\C(=O)Nc3ccc(F)cc32)c1C [sunitinib]
active: 10000 nM 30.3%
inactive: 1 nM 0.55% | 8.33 nM -1.31% | 100 nM 2.08% | 833.33 nM -2.15%

Cc1c(CN2CCN(C(=O)[C@H](C)O)CC2)sc2c(N3CCOCC3)nc(-c3cnc(N)nc3)nc12
inactive: 1 nM -0.71% | 8.33 nM 0.05% | 100 nM 0.57% | 833.33 nM -5.06% | 10000 nM -12.7%

N#Cc1cc(F)cc(-c2nc(-c3ccc(F)cn3)no2)c1
inactive: 1 nM 0.6% | 8.33 nM 2.48% | 100 nM 1.15% | 833.33 nM -0.25% | 10000 nM 2.97%

CC[C@H](C)[C@@H]1NC(=O)[C@H](Cc2ccc(O)cc2)NC(=O)[C@@H](N)CSSC[C@@H](C(=O)N2CCC[C@H]2C(=O)N[C@@H](CC(C)C)C(=O)NCC(N)=O)NC(=O)[C@H](CC(N)=O)NC(=O)[C@H](CCC(N)=O)NC1=O [oxytocin]
inactive: 1 nM 5.14% | 8.33 nM 3.79% | 100 nM 3.52% | 833.33 nM 0.66% | 10000 nM -0.57%

C1CCC2(CC1)CCNCC2 [4,4-pentamethylenepiperidine]
inactive: 1 nM 0.06% | 8.33 nM 0.78% | 100 nM -1% | 833.33 nM 1.32% | 10000 nM 0.37%

Nc1nc(NC2CC2)cc(-c2cccc(Cl)c2Cl)n1
inactive: 1 nM 0.66% | 8.33 nM -1.17% | 100 nM -1.96% | 833.33 nM -0.45% | 10000 nM -1.5%

CCOC(=O)Nc1ccc(NCc2ccc(F)cc2)nc1N [flupirtine]
inactive: 1 nM 0.67% | 8.33 nM 0.58% | 100 nM -1.4% | 833.33 nM 0.07% | 10000 nM 1.37%

CC(=O)NCCc1c(Cc2ccccc2)[nH]c2ccccc12 [luzindole]
inactive: 1 nM 5.27% | 8.33 nM 4.35% | 100 nM 1.82% | 833.33 nM 3.18% | 10000 nM 3.21%

Cc1nc(C)c(C)nc1C [chuanxiongzine]
inactive: 1 nM 2.81% | 8.33 nM 0.85% | 100 nM 2.51% | 833.33 nM 5.75% | 10000 nM 1.87%

O=C1c2c(O)cccc2Cc2cccc(O)c21 [anthralin]
inactive: 1 nM -1.32% | 8.33 nM -2.05% | 100 nM 0.93% | 833.33 nM -2.71% | 10000 nM -1.19%
